# Results reported in PubChem BioAssay (NCATS).
# Values joined by “and” are separate entries in the source; they are usually repeats but may differ in a detail not shown here. Identical values can stand only once. Inconclusive results are not listed. Where a call stands in place of a potency, no number is given. Active and inactive are the calls of the source. Unless noted, calls come from the whole dose curve; as a rule, active = well fitted curve in the direction sought with a large enough effect; inconclusive = small, poorly fitted or top-dose-only effect, or another doubt; inactive = no such curve, though single readings can be large; an effect the other way counts as inactive or inconclusive.
# Columns and labels:
# [1] = tested on: Zika virus NS2B-NS3 protease (unlinked complex); experiment: Primary screen GU Rhodamine qHTS for Zika virus inhibitors: Unlinked NS2B-NS3 protease assay (AID 1347159); note: nearly all actives have a fitted effect of over 60% in size
# How it was run: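 Buffer 10 mM Tris-HCl pH 8.0, 0.01% Tween 20. Unlinked protease 25 nM; compound preincubation 15 min, RT, protected from light. Substrate Rhod110, 1.5 microM; ~15% conversion in 15 min.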
# [2] = Primary qHTS for inhibitors of nuclear receptor binding SET domain protein 2 (NSD2) in an RCH-ACV wild type WT cells (2C) (AID 1645877); note: potency is the fitted concentration of half-maximal effect; nearly all actives have a fitted effect of over 70% in size
# [3] = Primary redox qHTS assay for identification of artifact compounds. (AID 1845223)
# How it was run: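 Redox-cycling detection via DTT (250 uM final) oxidation coupled to Amplex Red (25 uM)/HRP (250 mU/mL) in HBSS. 15 min preincubation plus 30 min after DTT, room temperature. Ex/Em 525/598 nm; 4-parameter Hill fit against DMSO and 10 uM DA3003.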
# [4] = target: Luciferin 4-monooxygenase (Photinus pyralis) (UniProt P08659); experiment: Biochemical firefly luciferase enzyme assay for NPC (AID 624030); note: nearly all actives have a fitted effect of over 70% in size; note: potency is the fitted concentration of half-maximal effect;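 for activity change, negative = inhibition: purified P. pyralis luciferase at 10 nM with luciferin and ATP substrate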
# Luciferin 4-monooxygenase (Photinus pyralis), sequence (P08659 whole entry, looked up): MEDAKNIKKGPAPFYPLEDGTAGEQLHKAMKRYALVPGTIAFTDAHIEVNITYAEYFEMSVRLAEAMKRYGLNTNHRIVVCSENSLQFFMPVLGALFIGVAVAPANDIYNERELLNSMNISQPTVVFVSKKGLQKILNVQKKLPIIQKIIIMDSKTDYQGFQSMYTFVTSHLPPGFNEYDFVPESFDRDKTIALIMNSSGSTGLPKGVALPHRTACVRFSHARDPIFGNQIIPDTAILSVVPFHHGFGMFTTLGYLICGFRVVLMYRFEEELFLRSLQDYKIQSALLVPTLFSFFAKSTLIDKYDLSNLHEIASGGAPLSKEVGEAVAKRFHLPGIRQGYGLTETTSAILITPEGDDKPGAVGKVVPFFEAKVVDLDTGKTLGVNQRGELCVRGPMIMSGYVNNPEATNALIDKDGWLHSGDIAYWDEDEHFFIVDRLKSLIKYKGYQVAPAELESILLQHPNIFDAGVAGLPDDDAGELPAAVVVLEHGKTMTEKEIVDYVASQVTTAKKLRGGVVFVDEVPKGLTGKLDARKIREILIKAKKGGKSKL
# How it was run: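 Counter-screen for direct inhibition of the luciferase enzyme by approved-drug library compounds, run at 10 nM enzyme in 50 mM Tris acetate (final). Luminescence was read within 5 min of enzyme-buffer addition and normalized to PTC124 versus DMSO (0%).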
# [5] = Drug repurposing screens with cells derived from glioblastoma tumor samples (AID 1345199); settings: GBM patient neurospheres viability, ATP luminescence, 48 h; Potency: tumour line A; series mostly up to 45.9 µM; note: nearly all actives have a fitted effect of over 40% in size
# How it was run: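 Primary testing used CD133+ neurospheres from four GBM patients, seven concentrations, 48 h exposure and ATP-based viability; confirmation added three slower-growing patient lines.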
# [6] = Primary fluorescence-based thiol-reactive (MSTI) qHTS assay for identification of artifact compounds. (AID 1845221);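 note: thiol-reactive compounds lower the probe fluorescence signal; nearly all actives have a fitted effect of over 65% in size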
# How it was run: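 One-hour, room-temperature, dark incubation of compound with 4 uM MSTI in PBS (pH 7.4, 2% DMSO) precedes a fluorescence read at 525 nm excitation, 598 nm emission; Hill-equation fitting yields concentration-response values.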
# [7] = tested on: CAOV3; experiment: Primary qHTS to identify gynecologic anti-cancer compounds using libraries of approved drugs and bioactive compounds (AID 1345084); settings: Gynecologic cancer cell panel viability, ATPlite luminescence, 48 h; series mostly up to 57.5 µM; note: nearly all actives have a fitted effect of over 55% in size
# How it was run: (§1)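 In this quantitative HTS, cell killing is estimated from loss of ATP-dependent luciferase light. Cells see five compound concentrations over a 48 h exposure.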
# [8] = tested on: CASKI; experiment: as above; settings: Gynecologic cancer cell panel viability, ATPlite luminescence, 48 h; series mostly up to 57.5 µM
# How it was run: as §1
# [9] = tested on: Es-2; experiment: as above; settings: Gynecologic cancer cell panel viability, ATPlite luminescence, 48 h; series mostly up to 57.5 µM
# How it was run: as §1
# [10] = tested on: Hek293T; experiment: as above; settings: Gynecologic cancer cell panel viability, ATPlite luminescence, 48 h, control line for the selectivity index; series mostly up to 57.5 µM
# How it was run: as §1
# [11] = tested on: PA-1; experiment: as above; settings: Gynecologic cancer cell panel viability, ATPlite luminescence, 48 h; series mostly up to 57.5 µM
# How it was run: as §1
# [12] = tested on: SKOV3; experiment: as above; settings: Gynecologic cancer cell panel viability, ATPlite luminescence, 48 h; series mostly up to 57.5 µM
# How it was run: as §1
# [13] = tested on: Tov112D; experiment: as above; settings: Gynecologic cancer cell panel viability, ATPlite luminescence, 48 h; series mostly up to 57.5 µM
# How it was run: as §1
# [14] = Primary qHTS for Huh7 cytotoxicity: counterscreen for inhibitors of MERS-S pseudotyped particle cell entry (AID 1479147; calls by dose curve); settings: outcome: dose series up to 57.1 µM unless noted
# [15] = Primary qHTS for Vero E6 cytotoxicity: counterscreen for inhibitors of SARS-S pseudo-typed particle cell entry (AID 1479150; calls by dose curve); settings: outcome: dose series up to 57.1 µM unless noted
# [16] = Primary qHTS to identify inhibitors of SARS-CoV-2 cell entry (AID 1645846; calls by dose curve; note: nearly all actives have a fitted effect of over 45% in size; note: potency is the fitted concentration of half-maximal effect); settings: activity change, negative = inhibition: at 57.1 µM (top of the series) unless noted
# How it was run: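 HEK293 cells stably expressing human ACE2, pre-treated 1 h with compound, then infected with MLV particles pseudotyped with Wuhan-Hu-1 spike (C-terminal 19-aa truncation). Luciferase luminescence after 48 h at 37 °C, normalised to spike PP and bald PP.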
# [17] = tested on: NIH3T3; experiment: Cytotoxic Profiling of Annotated Libraries Using Quantitative High-Throughput Screening (AID 1296008); settings: Five cell lines viability, CellTiter-Glo ATP luminescence, 48-72 h; max response: stronger effect = lower value; note: potency is the fitted concentration of half-maximal effect; nearly all actives have a fitted effect of over 60% in size
# How it was run: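 Compounds were pin-transferred onto cells and incubated 48 or 72 hr at 37 degree Celsius, 95% humidity. CellTiter-Glo was added, plates sat 10 min at room temperature, then ATP-coupled luminescence was imaged as the viability read-out.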
# [18] = tested on: C33A; experiment: Primary qHTS to identify gynecologic anti-cancer compounds using libraries of approved drugs and bioactive compounds (AID 1345084); settings: Gynecologic cancer cell panel viability, ATPlite luminescence, 48 h; series mostly up to 57.5 µM; note: nearly all actives have a fitted effect of over 55% in size
# How it was run: as §1
# [19] = tested on: Tov-21-G; experiment: as above; settings: Gynecologic cancer cell panel viability, ATPlite luminescence, 48 h; series mostly up to 57.5 µM
# How it was run: as §1
structure (smiles),measurement,setting,value
Fc1cc(F)c2c(c1)[C@H]1C=CC[C@H]1C(c1cccnc1)N2 (stereo partly specified),Potency,[1],inactive
same,Potency,[2],8.17 µM (active)
same,Potency,[3],inactive
C/C=C(\CC)C(=O)NC(N)=O,Potency,[4],inactive
same,Potency,[5],inactive
N#Cc1ccc(N2CCN(C(=O)COc3ccc4[nH]cc(CCN)c4c3)CC2)cc1,Potency,[1],inactive
same,Potency,[6],inactive
same,Potency,[7],inactive
same,Potency,[8],inactive
same,Potency,[9],inactive
same,Potency,[10],inactive
same,Potency,[11],inactive
same,Potency,[12],inactive
same,Potency,[13],inactive
C1CN(P2(N3CC3)=NP(N3CC3)(N3CC3)=NP(N3CC3)(N3CC3)=N2)CCO1 (stereo unspecified),Potency,[4],inactive
same,Potency,[5],inactive
CN[C@@]1(c2ccccc2Cl)CCCCC1=O,Potency,[5],inactive
COc1cc(C[C@H](C)N)c(OC)cc1Br,Potency,[4],inactive
CC(N)Cc1ccc2c(c1)OCO2 (stereo unspecified),Potency,[4],inactive
same,Potency,[5],inactive
COC(=O)c1ccccc1C(=O)OC,Potency,[4],inactive
same,Potency,[5],inactive
Oc1cc[c]([Hg][Cl])cc1,Potency,[4],8.09 µM (active) and 9.07 µM (active)
CCOC(=O)C1(c2ccccc2)CCCN(C)CC1 (stereo unspecified),Potency,[4],inactive
same,outcome,[14],inactive
same,outcome,[15],inactive
same,"activity change, negative = inhibition",[16],-23.2%
same,Potency,[5],inactive
COc1cc(C[C@H](C)N)c(OC)cc1C,Potency,[5],inactive
C[C@]12CCC(=O)C[C@@H]1CC[C@@H]1[C@@H]2CC[C@@]2(C)[C@H]1CC[C@]2(C)O,Potency,[5],inactive
C[C@@H](N)C(=O)c1ccccc1,Potency,[5],inactive
O=C(O)CCCO,Potency,[4],inactive
same,Potency,[5],inactive
C[C@@H]1[C@H]2Cc3ccc(O)cc3[C@]1(C)CCN2C,Potency,[5],inactive
OCCN(CCO)CCO,Potency,[4],inactive
same,outcome,[14],inactive
same,outcome,[15],inactive
same,"activity change, negative = inhibition",[16],-24%
same,Potency,[5],inactive
Oc1ccc2c3c1O[C@H]1[C@@H](O)C=C[C@H]4[C@H](C2)NCC[C@@]341,Potency,[5],inactive
CC(C)C[C@H]1C(=O)N2CCC[C@H]2[C@]2(O)O[C@](NC(=O)[C@@H]3C[C@@H]4c5cccc6[nH]cc(c56)C[C@H]4N(C)C3)(C(C)C)C(=O)N12,outcome,[14],inactive
same,outcome,[15],inactive
C=CCC1([C@@H](C)CCC)C(=O)NC(=O)NC1=O,Potency,[4],inactive
same,Potency,[5],inactive
CC(=O)[C@@]1(O)CC[C@H]2[C@@H]3CCC4=CC(=O)CC[C@]4(C)C3(F)[C@@H](O)C[C@@]21C (stereo partly specified),outcome,[14],inactive
same,outcome,[15],inactive
same,"activity change, negative = inhibition",[16],-3.62%
same,Potency,[5],inactive
Cc1nnc2n1-c1sc(Br)cc1C(c1ccccc1Cl)=NC2,Potency,[4],inactive
same,outcome,[14],inactive
same,outcome,[15],inactive
CNC(C)CC1CCCCC1 (stereo unspecified),Potency,[4],inactive
same,outcome,[14],inactive
same,outcome,[15],inactive [at 85.7 µM]
same,"activity change, negative = inhibition",[16],-28.6% [at 85.7 µM]
same,Potency,[5],inactive
CCN(CC)/[N+]([O-])=N/O,Potency,[4],inactive
same,Potency,[5],inactive
CN1CC[C@@]23CCCC[C@@H]2[C@@H]1Cc1ccc(O)cc13,Potency,[4],inactive
Cc1ccc2c(c1)[C@]13CCCC[C@@H]1[C@H](C2)N(C)CC3,outcome,[14],inactive
same,outcome,[15],inactive
CCOc1cc(C=O)ccc1O,Potency,[4],inactive
same,Potency,[5],inactive
O=C1CN=C(c2ccccc2)c2cc(Cl)ccc2N1,Potency,[4],inactive
same,Potency,[5],inactive
C[N+](C)(C)CC(=O)[O-],Potency,[4],inactive
same,Potency,[5],inactive
CCOP(=S)(OCC)SCSc1ccc(Cl)cc1,Potency,[4],inactive
same,Potency,[5],inactive
CN(C)CCO,Potency,[4],inactive
same,Potency,[5],inactive
CCCCNC(C)(C)[P+](=O)O,Potency,[5],inactive
COC(=O)[C@H]1[C@@H](OC(=O)c2ccccc2)C[C@@H]2CC[C@H]1N2C,outcome,[14],inactive [at 114 µM]
same,outcome,[15],inactive [at 114 µM]
same,"activity change, negative = inhibition",[16],-14.7% [at 114 µM]
same,Potency,[5],inactive
CN1CCN=C(c2ccccc2)c2cc(Cl)ccc21,Potency,[4],inactive
COc1ccc(OC)c(C[C@H](C)N)c1,Potency,[4],inactive
same,Potency,[5],inactive
CN[C@]1(c2ccccc2Cl)CCCCC1=O,Potency,[5],inactive
CC1=CC(=O)[C@@H](O)[C@]2(C)C3[C@@H](O)[C@@H]4OC(=O)[C@@H]([C@H]4C)[C@]3(C)C(=O)[C@H](O)[C@@H]12 (stereo partly specified),Potency,[1],inactive
same,Potency,[3],inactive
same,Potency,[17],2.55 µM (active)
same,Potency,[18],inactive
same,Potency,[7],inactive
same,Potency,[8],inactive
same,Potency,[12],inactive
same,Potency,[19],inactive
O=C(O)CCn1c2c(c3ccccc31)C[C@H](NS(=O)(=O)c1ccc(F)cc1)CC2,outcome,[14],inactive
same,outcome,[15],inactive
same,"activity change, negative = inhibition",[16],-25.2% and -23.3%
CCCCCCCCCCCCCCCCCCCCCCO,outcome,[14],inactive [at 0.573 µM]
same,"activity change, negative = cytotoxicity",[15],2.8% [at 0.573 µM] (inactive)
O=C(O)CCC=CCC[C@@H]1[C@H](N2CCCCC2)[C@@H](O)C[C@@H]1OCc1ccc(-c2ccccc2)cc1,outcome,[14],inactive
same,outcome,[15],inactive
CCCCCCCCCCCCc1ccc(S(=O)(=O)Nc2nncs2)cc1,"activity change, negative = inhibition",[16],-14.7%
CN1c2cc(O)c(N=NC(N)=O)cc2CC1S(=O)(=O)O (stereo unspecified),outcome,[14],inactive
same,outcome,[15],inactive
same,"activity change, negative = inhibition",[16],4.67%
CCc1nc(-c2cccc(C)c2)c(-c2ccnc(NC(=O)c3ccccc3)c2)s1,Potency,[16],25.1 µM (active)
COC1=C(OC)C(=O)C(CC=C(C)CCC=C(C)CCC=C(C)CCC=C(C)CCC=C(C)CCC=C(C)CCC=C(C)CCC=C(C)CCC=C(C)CCC=C(C)C)=C(C)C1=O,outcome,[14],inactive [at 5.34 µM]
same,outcome,[15],inactive [at 5.34 µM]
same,outcome,[16],inactive [at 5.25 µM]
COc1ccc(C2(C#N)CCC(C(=O)O)CC2)cc1OC1CCCC1 (stereo unspecified),outcome,[14],inactive
same,outcome,[15],inactive
same,Potency,[16],inactive
same,"activity change, negative = inhibition",[16],-18.7%
C[C@@H]1CCO[C@H]2Cn3cc(C(=O)NCc4ccc(F)cc4F)c(=O)c(O)c3C(=O)N12,outcome,[14],inactive
same,outcome,[15],inactive
CCCCCCCCCC(=O)N[C@@H](Cc1c[nH]c2ccccc12)C(=O)N[C@H](CC(N)=O)C(=O)N[C@@H](CC(=O)O)C(=O)N[C@@H]1C(=O)NCC(=O)N[C@@H](CCCN)C(=O)N[C@@H](CC(=O)O)C(=O)N[C@H](C)C(=O)N[C@@H](CC(=O)O)C(=O)NCC(=O)N[C@H](CO)C(=O)N[C@@H]([C@@H](C)CC(=O)O)C(=O)N[C@@H](CC(=O)c2ccccc2N)C(=O)O[C@@H]1C,outcome,[14],inactive [at 26.4 µM]
same,outcome,[15],inactive
same,Potency,[16],inactive
same,"activity change, negative = inhibition",[16],-32.9% [at 27.1 µM]
CN1C(C(=O)Nc2ccccn2)=C(O)c2sc(Cl)cc2S1(=O)=O,outcome,[14],inactive
same,outcome,[15],inactive
same,"activity change, negative = inhibition",[16],2.28%
OC(CCN1CCCCC1)(c1ccccc1)C1CCCCC1 (stereo unspecified),outcome,[14],inactive
same,outcome,[15],inactive
N#Cc1ccc(Oc2ccc3c(c2)COB3O)cc1,outcome,[14],inactive
same,Potency,[16],inactive
same,"activity change, negative = inhibition",[16],-3.74%
